This passage reports binding signal results from article PMC8384837, “Expanding the binding specificity for RNA recognition by a PUF domain”.

Chain of PUM1 PUF domain R5-RHA (Q14671 828-1176 C1007R/R1008H/Q1011A): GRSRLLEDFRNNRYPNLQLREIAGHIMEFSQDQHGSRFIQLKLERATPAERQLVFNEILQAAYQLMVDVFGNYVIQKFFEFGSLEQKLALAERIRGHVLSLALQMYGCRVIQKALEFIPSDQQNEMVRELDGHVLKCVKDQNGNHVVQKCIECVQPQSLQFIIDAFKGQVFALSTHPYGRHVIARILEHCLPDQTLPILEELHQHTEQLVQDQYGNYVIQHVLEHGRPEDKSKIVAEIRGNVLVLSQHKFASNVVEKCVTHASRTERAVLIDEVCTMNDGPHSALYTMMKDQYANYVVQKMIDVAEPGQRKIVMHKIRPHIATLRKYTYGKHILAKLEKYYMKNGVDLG
Chain of PUM1 PUF domain R4-DWS (Q14671 828-1176 N971D/H972W/Q975S): as the sequence (Q14671 828-1176 C1007R/R1008H/Q1011A) above, with N144D, H145W, Q148S, R180C, H181R, A184Q counted along it

The first assay has as its target PUM1 PUF domain R5-RHA (Homo sapiens, UniProt Q14671 828-1176, C1007R;R1008H;Q1011A). Kind of assay: yeast three-hybrid, YBZ-1, SC-Leu-His + 0.5 mM 3-AT, 4 days. The conditions noted are these: tags: N-Gal4 AD-HA kept; label: inside an RPR1-promoter hybrid RNA with tandem MS2 sites; ssRNA. In short, it runs like this: (§1)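 Pumilio-1 PUF domain libraries, randomized (NNK) at the three base-contacting residues of each repeat, were co-expressed with matching RNA elements from a centromeric plasmid in strain YBZ-1 (LexA–MS2 coat fusion, HIS3 reporter). Transformants were plated on SC-Leu (input) and SC-Leu-His + 0.5 mM 3-AT (selection) for four days, and repeat regions were PCR-amplified and Illumina-sequenced. The interaction score is the log2 change in variant frequency from input to selection, with pseudocount 1 where absent.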
As to “GGCUAGAACUAGUGGAUCCCCCGGCGCCCGGCGGCUCGAGCCCGGGUAAGUGUAAAUAGUCUGCAUGCCGCCGGGCGCCAUGCCUGCAGGUCGACUCUAGAAAACAUG”, the binding signal is 2.93 log2 enrichment (interaction score).

Take “GGCUAGAACUAGUGGAUCCCCCGGCGCCCGGCGGCUCGAGCCCGGGUAAGUGUUAAUAGUCUGCAUGCCGCCGGGCGCCAUGCCUGCAGGUCGACUCUAGAAAACAUG”: the binding signal is 5.76 log2 enrichment (interaction score).

For the sequence “GGCUAGAACUAGUGGAUCCCCCGGCGCCCGGCGGCUCGAGCCCGGGUAAGUGUCAAUAGUCUGCAUGCCGCCGGGCGCCAUGCCUGCAGGUCGACUCUAGAAAACAUG”, the binding signal is 5.53 log2 enrichment (interaction score).

A further assay concerns the target PUM1 PUF domain R4-DWS (Homo sapiens, UniProt Q14671 828-1176, N971D;H972W;Q975S). The assay is described as above. The conditions noted are these: tags: N-Gal4 AD-HA kept; label: inside an RPR1-promoter hybrid RNA with tandem MS2 sites; ssRNA. In short, it runs like this: as §1
In the case of “GGCUAGAACUAGUGGAUCCCCCGGCGCCCGGCGGCUCGAGCCCGGGUAAGUGUAAAUAGUCUGCAUGCCGCCGGGCGCCAUGCCUGCAGGUCGACUCUAGAAAACAUG”, the binding signal is 2.39 log2 enrichment (interaction score).

As to “GGCUAGAACUAGUGGAUCCCCCGGCGCCCGGCGGCUCGAGCCCGGGUAAGUGUAUAUAGUCUGCAUGCCGCCGGGCGCCAUGCCUGCAGGUCGACUCUAGAAAACAUG”, the binding signal was 5.96 log2 enrichment (interaction score).

With “GGCUAGAACUAGUGGAUCCCCCGGCGCCCGGCGGCUCGAGCCCGGGUAAGUGUACAUAGUCUGCAUGCCGCCGGGCGCCAUGCCUGCAGGUCGACUCUAGAAAACAUG”, the binding signal is 2.51 log2 enrichment (interaction score).
